In all, about 16,000 sequences were measured (“e-score”: median about -0.044, highest 2% from about 0.38 on). What follows is part of a selection rich in the highest values, with near analogues and random picks from the rest.

For the test, the target named is T1, GST-NbGlk1(82-244) (Nicotiana benthamiana).
T1 chain: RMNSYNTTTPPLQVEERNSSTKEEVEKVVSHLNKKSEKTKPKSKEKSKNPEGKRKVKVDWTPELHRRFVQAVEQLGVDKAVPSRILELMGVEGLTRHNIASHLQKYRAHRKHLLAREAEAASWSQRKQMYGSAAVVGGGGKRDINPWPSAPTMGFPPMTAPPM
Put plainly: protein-binding microarray; NbGlk1 is a Golden2-like transcription factor of Nicotiana benthamiana; high values mean tight binding. The settings on record: protein: recombinant; tags: GST (pTH6838); dsDNA, one strand shown.
Consider AGGATATG, for which the binding signal was 0.301 ± 0.025 E-score.

For ATTCGATC, the binding signal is 0.207 ± 0.00438 E-score.

Turning to ATTCCCCA, the binding signal turned out to be 0.256 ± 0.075 E-score.

As to AATACGTG, the binding signal is 0.216 ± 0.0545 E-score.

Turning to AATCACTG, the binding signal was 0.269 ± 0.00608 E-score.

On to ATCTAGAG, for which the binding signal was 0.238 ± 0.0882 E-score.

Turning to CACAATCC, the binding signal came out at 0.366 ± 0.0571 E-score.

Regarding AAGAATCG, the binding signal was determined as 0.374 ± 0.0323 E-score.

For ATTCTCAA, the binding signal is 0.329 ± 0.0151 E-score.

On to AGAATTCT, for which the binding signal is 0.299 ± 0.0757 E-score.

AAATCTAT: the binding signal was determined as 0.419 ± 0.0237 E-score.

As for AATCTGAC, the binding signal was found to be 0.417 ± 0.0317 E-score.

As to AAAGTGAT, the binding signal is 0.217 ± 0.169 E-score.

In the case of AATCGATC, the binding signal worked out at 0.26 ± 0.0524 E-score.

As to AATCTTTC, the binding signal was found to be 0.387 ± 0.0286 E-score.

Turning to AAATACGT, the binding signal came to 0.267 ± 0.0537 E-score.

As for ATAAAGAT, the binding signal came out at 0.279 ± 0.0792 E-score.

Regarding AAGATTCC, the binding signal came out at 0.46 ± 0.0101 E-score.

ATATCTTA: the binding signal stood at 0.408 ± 0.0113 E-score.

Consider ATCTCCAT, for which the binding signal worked out at 0.335 ± 0.0406 E-score.

For AATCAATT, the binding signal stood at 0.213 ± 0.116 E-score.

Take CAGAAATC: the binding signal was determined as 0.405 ± 0.0372 E-score.

With ATCGCAAA, the binding signal worked out at 0.234 ± 0.0734 E-score.

With ATCTTGAA, the binding signal was 0.286 ± 0.0202 E-score.

For the sequence AATCTCTG, the binding signal is 0.3738 ± 0.00333 E-score.

As to AAGATCTC, the binding signal was 0.406 ± 0.00477 E-score.

With CAGCAATC, the binding signal came to 0.339 ± 0.0127 E-score.

For ATTACAAA, the binding signal was 0.302 ± 0.0597 E-score.

AGTATCTC: the binding signal stood at 0.235 ± 0.067 E-score.

ACTGCAAT: the binding signal came out at 0.211 ± 0.0632 E-score.

Regarding ATCTTCCA, the binding signal was 0.319 ± 0.0516 E-score.

ATCCTTGA: the binding signal worked out at 0.218 ± 0.0175 E-score.

Regarding ATATCCGA, the binding signal is 0.4021 ± 0.00123 E-score.

Consider AGATATAA, for which the binding signal came to 0.208 ± 0.0225 E-score.

Turning to AAATCACT, the binding signal was determined as 0.26 ± 0.0391 E-score.

On to ATATCAAA, for which the binding signal was 0.228 ± 0.00678 E-score.

As to AAGGATTA, the binding signal is 0.278 ± 0.0334 E-score.

With AGATTCAG, the binding signal was found to be 0.238 ± 0.0658 E-score.

On to AGAATTTG, for which the binding signal came out at 0.293 ± 0.0716 E-score.

Turning to ACTAATAT, the binding signal worked out at 0.2093 ± 0.00102 E-score.

For AACCGGAT, the binding signal was 0.233 ± 0.0852 E-score.

For the sequence ATATTTTG, the binding signal turned out to be 0.274 ± 0.0771 E-score.

Regarding ATTGCCCC, the binding signal stood at 0.205 ± 0.0299 E-score.

For the sequence CACGGATA, the binding signal was 0.231 ± 0.0138 E-score.

Turning to AGATCCCG, the binding signal turned out to be 0.32 ± 0.0375 E-score.

On to ATTCCCAG, for which the binding signal came out at 0.291 ± 0.0505 E-score.

With ATCCCTTA, the binding signal came out at 0.215 ± 0.0752 E-score.

On to CAATCCTA, for which the binding signal turned out to be 0.288 ± 0.0058 E-score.

Turning to ATTTCGTG, the binding signal came to 0.367 ± 0.0218 E-score.

Consider AATCCTGT, for which the binding signal is 0.371 ± 0.0247 E-score.

Turning to ATCCCAGA, the binding signal is 0.276 ± 0.00637 E-score.

As to AATCATCG, the binding signal was 0.225 ± 0.0433 E-score.

Take ATCGCGTC: the binding signal was found to be 0.285 ± 0.0397 E-score.

With AAGATTAC, the binding signal was 0.454 ± 0.0269 E-score.

For AATCGACG, the binding signal is 0.243 ± 0.0212 E-score.

In the case of ACGCAATA, the binding signal was found to be 0.2818 ± 0.000398 E-score.

With ATTTTGGG, the binding signal was 0.2605 ± 0.000343 E-score.

Regarding AATCTTAC, the binding signal worked out at 0.375 ± 0.0424 E-score.

As for AGATCCTG, the binding signal was 0.369 ± 0.0433 E-score.

As to AGGAGAAT, the binding signal worked out at 0.267 ± 0.0583 E-score.

As to ATTTTATA, the binding signal was 0.281 ± 0.0713 E-score.

In the case of ACAAATCG, the binding signal worked out at 0.297 ± 0.0369 E-score.

On to ATCCTCCG, for which the binding signal is 0.257 ± 0.0282 E-score.

Consider AGGCAGAT, for which the binding signal was 0.213 ± 0.0549 E-score.

For AATCACCG, the binding signal was found to be 0.281 ± 0.0154 E-score.

As for ACCGATAT, the binding signal came to 0.364 ± 0.00959 E-score.

As to AGATCACG, the binding signal is 0.26 ± 0.003 E-score.

In the case of ATCCTCAG, the binding signal is 0.231 ± 0.0659 E-score.

AGAATCTG: the binding signal worked out at 0.4793 ± 0.00413 E-score.

As to AATATTAC, the binding signal was 0.235 ± 0.084 E-score.

As for AAGCAAAT, the binding signal was 0.207 ± 0.0438 E-score.

As for AAAAATCG, the binding signal was 0.389 ± 0.0127 E-score.

For the sequence AAGAAATC, the binding signal was 0.443 ± 0.00563 E-score.

Turning to AGGATTTC, the binding signal came to 0.469 ± 0.0121 E-score.

For CAAATCCA, the binding signal was determined as 0.3792 ± 0.00132 E-score.

As to AGATCCGA, the binding signal came to 0.307 ± 0.0187 E-score.

Consider ATCGATAC, for which the binding signal came to 0.245 ± 0.0652 E-score.

Take ATATAGAT: the binding signal worked out at 0.352 ± 0.0482 E-score.

For CAATTCCC, the binding signal amounted to 0.217 ± 0.0511 E-score.

With AAATCTGC, the binding signal was determined as 0.4558 ± 0.00312 E-score.

With ATTACTCA, the binding signal was 0.208 ± 0.0879 E-score.

Turning to ACCAATAT, the binding signal was 0.204 ± 0.0315 E-score.

Take AAGATACT: the binding signal is 0.2834 ± 0.00149 E-score.

Take AAATGGAT: the binding signal was 0.235 ± 0.0673 E-score.

As for ATCCGCAT, the binding signal was found to be 0.272 ± 0.0412 E-score.

For the sequence ATCGGATA, the binding signal stood at 0.33 ± 0.0178 E-score.

With ATCTTTTA, the binding signal was 0.259 ± 0.0767 E-score.

Consider AGATTTCG, for which the binding signal is 0.4861 ± 0.00274 E-score.

Take ATAGAGAA: the binding signal amounted to 0.231 ± 0.0678 E-score.

In the case of CAAGATCC, the binding signal worked out at 0.33 ± 0.0132 E-score.

Consider ATTATGGA, for which the binding signal amounted to 0.277 ± 0.0309 E-score.

Turning to AGATTCCG, the binding signal was 0.4631 ± 0.000925 E-score.

ACGTATAA: the binding signal came out at 0.241 ± 0.0276 E-score.

For the sequence ATCTTGCC, the binding signal came to 0.261 ± 0.0186 E-score.

Regarding ATCTTGTA, the binding signal was 0.28 ± 0.00362 E-score.

ATCTCGTG: the binding signal worked out at 0.357 ± 0.0779 E-score.

As to ATCCGTTG, the binding signal amounted to 0.233 ± 0.0162 E-score.

Turning to ACGCAATC, the binding signal was determined as 0.4798 ± 0.00123 E-score.

Take ATCTTTCC: the binding signal amounted to 0.218 ± 0.0881 E-score.

Turning to ATCCGCCG, the binding signal came out at 0.216 ± 0.0636 E-score.

As for AGGATATA, the binding signal was found to be 0.211 ± 0.0455 E-score.

As for ATTCTGCG, the binding signal stood at 0.217 ± 0.0166 E-score.

Regarding ATTCTGAC, the binding signal amounted to 0.242 ± 0.101 E-score.

As to AGATTTAC, the binding signal came out at 0.349 ± 0.00929 E-score.

On to AATATCCT, for which the binding signal worked out at 0.389 ± 0.005 E-score.

AATCGTAT: the binding signal came to 0.339 ± 0.0131 E-score.

Take AATATGAT: the binding signal was determined as 0.222 ± 0.00614 E-score.

As to AATCCGCC, the binding signal amounted to 0.372 ± 0.0634 E-score.

As to AAATTACC, the binding signal came to 0.252 ± 0.0504 E-score.

As for ATTTGCAA, the binding signal is 0.304 ± 0.00257 E-score.
